# Test results from ChEMBL document CHEMBL3988442, “University of Dundee, Small-Polar-MMV Screening Library” (2021).
# About 1,000 (1.4%) of roughly 69,000 compounds showed an effect of 50% or more. This excerpt belongs to a sample that is enriched for strong results.
# Test system: Leishmania donovani
# Experiment: Leishmania intramacrophage assay
# Format: functional, organism-based
# Parameters: scale not given: in the data most compounds retested in dose-response had high values
smiles,measurement,setting,value
COCC1CN(C(=O)COc2ccccc2C)Cc2ncn(C)c21.O=C(O)C(F)(F)F (stereo unspecified),Percent Effect,"30.3 µM, […]",12.02%
Cc1ccc(CN2CCn3c(COc4cccnc4)cnc3C2C)o1.O=C(O)C(F)(F)F.O=C(O)C(F)(F)F (stereo unspecified),Percent Effect,"30.3 µM, […]",-4.64%
CCCn1cc(C(=O)N[C@H]2CC[C@H](n3cnnc3)CC2)c(C)n1,Percent Effect,"30.3 µM, […]",11.19%
O=C(O)C(F)(F)F.O=S(=O)(c1cccs1)N1CC[C@H]2[C@H]1CCN2c1ncccn1,Percent Effect,"30.3 µM, […]",-1.813%
Cc1ccc(CN2C[C@@H]3CN(CC4CCOCC4)CCO[C@@H]3C2)s1.O=C(O)C(F)(F)F.O=C(O)C(F)(F)F,Percent Effect,"30.3 µM, […]",24.65%
Cc1csc(CN2C[C@@H]3CN(S(C)(=O)=O)CCO[C@@H]3C2)n1,Percent Effect,"30.3 µM, […]",20.2%
Cc1csc(CN2C[C@@H]3CN(CC4CCOCC4)CCO[C@@H]3C2)n1,Percent Effect,"30.3 µM, […]",53.9%
Cc1nc(C(=O)N2CCCC2c2cncc(CN3CCCC3)n2)co1 (stereo unspecified),Percent Effect,"30.3 µM, […]",16.43%
COc1ccc(CC(=O)N2CCCC(n3nc(C)cc3C)C2)cc1F (stereo unspecified),Percent Effect,30 µM,18.37%
CC(C)CNc1nc(C(=O)/N=c2\[nH]nc(C(C)(C)C)s2)cs1,Percent Effect,"30 µM, 30.03 µM",-9.293%
Cc1cs/c(=N/C(=O)c2csc(NCC(C)C)n2)[nH]1,Percent Effect,"30.3 µM, […]",8.971%
Cc1[nH]/c(=N\C(=O)c2csc(NC3CCCC3)n2)sc1C,Percent Effect,"30.3 µM, […]",100.1%
Cc1[nH]/c(=N\C(=O)c2csc(NC3CC3)n2)sc1C,Percent Effect,"30 µM, 30.03 µM",70.25%
CC(C)(C)[S+]([O-])CCNC(=O)c1csc(NC2CC2)n1 (stereo unspecified),Percent Effect,"30.3 µM, […]",-31.46%
Cc1[nH]/c(=N\C(=O)c2csc(NCC(C)C)n2)sc1C,Percent Effect,"30 µM, 30.03 µM",87.72%
CCN(CC)C(=O)CCCNC(=O)c1csc(NC2CC2)n1,Percent Effect,"30.3 µM, […]",-2.373%
CN1CCN(C(=O)CCc2cc(Br)cs2)CC1,Percent Effect,"30.3 µM, […]",1.944%
O=C(Cc1ccsc1)N1CCN(CC2CC2)c2ncccc2C1.O=C(O)C(F)(F)F,Percent Effect,"30.3 µM, […]",13.41%
CC(C)c1cc(C(F)(F)F)n2nc(C3CCN(S(C)(=O)=O)C3)cc2n1 (stereo unspecified),Percent Effect,"30.3 µM, […]",14.63%
COc1ccc2[nH]cc(C(=O)N3C[C@@H](O)[C@H](N4CCOCC4)C3)c2c1,Percent Effect,"30.3 µM, […]",10.77%
COc1ccccc1OCc1cc(C(=O)N2CCOCC2CO)n[nH]1 (stereo unspecified),Percent Effect,"30.3 µM, […]",28.86%
CCc1ccc(CN(Cc2ccccc2)CC(C)CO)nc1 (stereo unspecified),Percent Effect,"30.3 µM, […]",7.862%
CC(c1nc(C2CC2)no1)N1CCN(CCS(C)(=O)=O)CC1 (stereo unspecified),Percent Effect,"30.3 µM, […]",50.3%
CC(C)OCCN1CCN(C(C)c2nc(C3CC3)no2)CC1 (stereo unspecified),Percent Effect,30 µM,6.668%
COCCN1CCN(C(C)c2nc(C3CC3)no2)CC1 (stereo unspecified),Percent Effect,30 µM,-7.952%
Clc1snnc1CN1CCN(c2nccs2)CC1,Percent Effect,"30.3 µM, […]",-11.24%
COc1ccccc1CC(C)CC(=O)NS(=O)(=O)C(C)C (stereo unspecified),Percent Effect,"30.3 µM, […]",63.27%
COc1ccccc1CC(C)CC(=O)N(C)Cc1cc(C)on1 (stereo unspecified),Percent Effect,"30.3 µM, […]",6.655%
COc1ccccc1CC(=O)NS(C)(=O)=O,Percent Effect,"30 µM, 30.03 µM",11.96%
COc1ccccc1CC(C)CC(=O)O (stereo unspecified),Percent Effect,"30.3 µM, […]",41.22%
COc1ccccc1CC(C)CC(=O)NC(C)C (stereo unspecified),Percent Effect,"30.3 µM, […]",59.88%
